The values below come from PubChem BioAssay (Tox21).

Values joined by “and” are separate entries in the source; they are usually repeats but may differ in a detail not shown here. Equal values may be shown once. Records with an inconclusive call do not appear. A call without a number means that no potency is given here. Active and inactive are the calls of the source. Unless noted, calls follow the shape of the full dose curve.

Sequence of Peroxisome proliferator-activated receptor delta (Homo sapiens) (Q03181 whole entry, looked up): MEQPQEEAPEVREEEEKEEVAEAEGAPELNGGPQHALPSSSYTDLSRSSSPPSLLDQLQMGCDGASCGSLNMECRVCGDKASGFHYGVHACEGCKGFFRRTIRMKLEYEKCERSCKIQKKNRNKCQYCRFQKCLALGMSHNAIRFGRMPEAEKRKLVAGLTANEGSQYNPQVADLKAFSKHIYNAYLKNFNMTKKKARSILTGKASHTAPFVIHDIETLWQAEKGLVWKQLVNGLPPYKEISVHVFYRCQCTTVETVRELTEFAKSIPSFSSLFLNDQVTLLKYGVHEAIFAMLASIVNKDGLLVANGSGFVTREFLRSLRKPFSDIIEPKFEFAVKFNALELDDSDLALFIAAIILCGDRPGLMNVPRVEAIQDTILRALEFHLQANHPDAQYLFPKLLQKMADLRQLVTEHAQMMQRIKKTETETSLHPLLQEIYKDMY

The first assay deals with Peroxisome proliferator-activated receptor delta (Homo sapiens) (UniProt Q03181). Nature of the assay: qHTS assay to identify small molecule agonists of the peroxisome proliferator-activated receptor delta (PPARd) signaling pathway (AID 743212).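 Also: HEK293H cells with PPARd UAS beta-lactamase reporter GeneBLAzer system.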 Also: potency is read from the fitted curve at half-maximal effect. Particulars: HEK293H PPARd-UAS-bla, beta-lactamase FRET ratio, 17 h; series mostly up to 62.6 µM. The gist of the method:
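A PPARd-bla HEK293H line with beta-lactamase under an Upstream Activator Sequence is treated with compounds at 37 C. Substrate loading for 2 h at room temperature precedes the fluorescence measurement.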
A general note: qHTS replaces the single test concentration by a dilution series.
As to `OCC(CO)(CO)CO`, the Potency entry is “inactive”.
The same measure, in the same setting: with `Nc1cccc(N)n1` the entry was “inactive”.
Take `Cc1cc(C)cc(O)c1`: the Potency entry is “inactive”.
In the case of `CC(O)CNCC(C)O` (stereo not given), the Potency result was “inactive”.
Same read-out and setting: with `N[C@@H](Cc1cc(I)c(Oc2ccc(O)c(I)c2)c(I)c1)C(=O)O` the entry was “inactive”; with `N#CCC(=O)O`, “inactive”; with `C1CCCNCC1`, “inactive”.
Regarding `NC(=O)NC(N)=O`, the Potency result was “inactive”.
Still for that read-out and setting: with `OCC(O)CS` (stereo not given) the entry was “inactive”; with `O=[N+]([O-])c1ccccc1C(F)(F)F`, “inactive”; with `CC1=CC(=O)CC(C)(C)C1`, “inactive”.
The same measure, in the same setting: with `C=CC(C)(C)C` the entry was “inactive”.
For `CN1Cc2c(N)cccc2C(c2ccccc2)C1` (stereo not given), the Potency entry was “inactive”.
Turning to `COc1ccc(N)c(OC)c1`, the Potency result was “inactive”.
On the same count and under the same terms, as for `O=C(Cl)c1ccc(C(=O)Cl)cc1`, the entry is “inactive”.
On the same count and under the same terms, as for `OC1CCCCC1`, the entry is “inactive”; as for `CCCCCNCCCCC`, “inactive”.
On the same count and under the same terms, with `Brc1ccc(Oc2ccc(Br)cc2)cc1` the entry was “inactive”; with `Cc1ccccc1C=O`, “inactive”.
Consider `CC(=O)OC/C=C(\C)CCC=C(C)C`, for which the Potency result was “inactive”.
For `O=C(c1ccccc1)c1ccc(O)c(O)c1O`, the Potency result was “inactive”.
Still for that read-out and setting: as for `Cc1nnc(NS(=O)(=O)c2ccc(N)cc2)s1`, the entry is “inactive”; as for `COc1cc(NC(=O)CC(C)=O)c(OC)cc1Cl`, “inactive”.
Take `Cc1cccc(C)c1[N+](=O)[O-]`: the Potency entry was “inactive”.
In the case of `CS(=O)(=O)c1ccc(Cl)cc1`, the Potency entry was “inactive”.
`O=C1CCCCCCCCCCC1`: the Potency entry is “inactive”.
As to `CCCCCCCCC(=O)O`, the Potency entry is “inactive”.
In the case of `CC(=O)OC[C@H]1O[C@@](COC(C)=O)(O[C@H]2O[C@H](COC(C)=O)[C@@H](OC(C)=O)[C@H](OC(C)=O)[C@H]2OC(C)=O)[C@@H](OC(C)=O)[C@@H]1OC(C)=O`, the Potency result was “inactive”.
As for `CC(C)(CO)CO`, the Potency result was “inactive”.
Same read-out and setting: with `CO[Si](CCCNCCN)(OC)OC` the entry was “inactive”.
On to `CCCCCCCCCCCC(=O)N(C)CC(=O)O`, for which the activation is 0.0552% [at 5.95 µM] (inactive).
As to `O=C(O)C1=NN(c2ccc(S(=O)(=O)O)cc2)C(=O)C1`, the Potency entry is “inactive”.
The same measure, in the same setting: as for `CCc1cccc(CC)c1N`, the entry is “inactive”; as for `CC(=O)OCCC(C)C`, “inactive”.
As for `COC(=O)OC`, the Potency result was “inactive”.
Same read-out and setting: with `Nc1nc(N)c2nc(-c3ccccc3)c(N)nc2n1` the figure was 24.5 µM (active) and 23.7 µM (active); with `CC(=O)OC(C)(C)C1CC=C(C)CC1` (stereo not given), “inactive”.
With `CC(=O)C(C)C`, the Potency result was “inactive”.

Tested on in another assay: not listed separately
Nature of the assay: qHTS assay to identify small molecule antagonists of the peroxisome proliferator-activated receptor delta (PPARd) signaling pathway - cell viability counter screen (AID 743213; active = well fitted cell-killing curve with a large enough effect in the repeat runs; also: nearly all actives have a fitted effect of over 50% in size). Particulars: PPARd-bla HEK293H viability, CellTiter-Glo luminescence, 17 h; series mostly up to 62 µM. Summed up: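 Same-well viability: cells pre-incubated 5 h, dosed with compound plus 300 nM L165041, kept 17 h at 37 C, FRET substrate 2 h RT, then CellTiter-Glo 30 min RT and luminescence.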
`OCC(CO)(CO)CO`: the Potency entry was “inactive”.
For the molecule `Nc1cccc(N)n1`, the Potency entry is “inactive”.
With `Cc1cc(C)cc(O)c1`, the Potency result was “inactive”.
Take `CC(O)CNCC(C)O` (stereo not given): the Potency result is “inactive”.
Consider `N[C@@H](Cc1cc(I)c(Oc2ccc(O)c(I)c2)c(I)c1)C(=O)O`, for which the Potency result was “inactive”.
With `N#CCC(=O)O`, the Potency result is “inactive”.
With `C1CCCNCC1`, the Potency entry is “inactive”.
Same read-out and setting: with `NC(=O)NC(N)=O` the entry was “inactive”; with `OCC(O)CS` (stereo not given), “inactive”.
Same read-out and setting: as for `O=[N+]([O-])c1ccccc1C(F)(F)F`, the entry is “inactive”; as for `CC1=CC(=O)CC(C)(C)C1`, “inactive”; as for `C=CC(C)(C)C`, “inactive”.
Same read-out and setting: as for `CN1Cc2c(N)cccc2C(c2ccccc2)C1` (stereo not given), the entry is “inactive”; as for `COc1ccc(N)c(OC)c1`, “inactive”.
As to `O=C(Cl)c1ccc(C(=O)Cl)cc1`, the Potency result is “inactive”.
Same read-out and setting: as for `OC1CCCCC1`, the entry is “inactive”; as for `CCCCCNCCCCC`, “inactive”.
Still for that read-out and setting: as for `Brc1ccc(Oc2ccc(Br)cc2)cc1`, the entry is “inactive”; as for `Cc1ccccc1C=O`, “inactive”.
The same measure, in the same setting: with `CC(=O)OC/C=C(\C)CCC=C(C)C` the entry was “inactive”; with `O=C(c1ccccc1)c1ccc(O)c(O)c1O`, “inactive”; with `Cc1nnc(NS(=O)(=O)c2ccc(N)cc2)s1`, “inactive”.
Consider `COc1cc(NC(=O)CC(C)=O)c(OC)cc1Cl`, for which the Potency result was “inactive”.
Same read-out and setting: as for `Cc1cccc(C)c1[N+](=O)[O-]`, the entry is “inactive”; as for `CS(=O)(=O)c1ccc(Cl)cc1`, “inactive”.
On the same count and under the same terms, with `O=C1CCCCCCCCCCC1` the entry was “inactive”; with `CCCCCCCCC(=O)O`, “inactive”.
As to `CC(=O)OC[C@H]1O[C@@](COC(C)=O)(O[C@H]2O[C@H](COC(C)=O)[C@@H](OC(C)=O)[C@H](OC(C)=O)[C@H]2OC(C)=O)[C@@H](OC(C)=O)[C@@H]1OC(C)=O`, the Potency entry was “inactive”.
The same measure, in the same setting: with `CC(C)(CO)CO` the entry was “inactive”.
On to `CO[Si](CCCNCCN)(OC)OC`, for which the Potency entry is “inactive”.
As for `CCCCCCCCCCCC(=O)N(C)CC(=O)O`, the viability change, negative = cytotoxic is -8.19% [at 6.26 µM] (inactive).
For `O=C(O)C1=NN(c2ccc(S(=O)(=O)O)cc2)C(=O)C1`, the Potency entry was “inactive”.
In the case of `CCc1cccc(CC)c1N`, the Potency result is “inactive”.
As to `CC(=O)OCCC(C)C`, the Potency result is “inactive”.
Still for that read-out and setting: with `COC(=O)OC` the entry was “inactive”; with `Nc1nc(N)c2nc(-c3ccccc3)c(N)nc2n1`, “inactive”; with `CC(=O)OC(C)(C)C1CC=C(C)CC1` (stereo not given), “inactive”.
Same read-out and setting: as for `CC(=O)C(C)C`, the entry is “inactive”.

The target of another assay is Peroxisome proliferator-activated receptor delta (Homo sapiens) (UniProt Q03181). Briefly: qHTS assay to identify small molecule antagonists of the peroxisome proliferator-activated receptor delta (PPARd) signaling pathway (AID 743215; active = well fitted inhibition curve with a large enough effect in the signal ratio in the repeat runs, not every such curve was filed as active; the % refers to the signal ratio;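 also: cells stimulated with agonist L165041 at 300 nM final during compound exposure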). The conditions noted are these: HEK293H PPARd-UAS-bla, beta-lactamase FRET ratio, antagonist, 17 h; series mostly up to 62 µM. The gist of the method:
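PPARd UAS-bla HEK293H cells were pre-incubated 5 h at 37 C, then given test compounds in DMSO plus agonist L165041 (300 nM final). After 17 h at 37 C, beta-lactamase FRET substrate was added; fluorescence read after 2 h at room temperature.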
For the molecule `OCC(CO)(CO)CO`, the Potency entry was “inactive”.
On the same count and under the same terms, with `Nc1cccc(N)n1` the entry was “inactive”; with `Cc1cc(C)cc(O)c1`, “inactive”.
Consider `CC(O)CNCC(C)O` (stereo not given), for which the Potency entry is “inactive”.
Still for that read-out and setting: as for `N[C@@H](Cc1cc(I)c(Oc2ccc(O)c(I)c2)c(I)c1)C(=O)O`, the entry is “inactive”; as for `N#CCC(=O)O`, “inactive”; as for `C1CCCNCC1`, “inactive”.
With `NC(=O)NC(N)=O`, the Potency result was “inactive”.
The same measure, in the same setting: as for `OCC(O)CS` (stereo not given), the entry is “inactive”.
Still for that read-out and setting: with `O=[N+]([O-])c1ccccc1C(F)(F)F` the entry was “inactive”; with `CC1=CC(=O)CC(C)(C)C1`, “inactive”.
As to `C=CC(C)(C)C`, the Potency entry was “inactive”.
Take `CN1Cc2c(N)cccc2C(c2ccccc2)C1` (stereo not given): the Potency entry is “inactive”.
For `O=C(Cl)c1ccc(C(=O)Cl)cc1`, the Potency result is “inactive”.
As for `OC1CCCCC1`, the Potency result was “inactive”.
In the case of `CCCCCNCCCCC`, the Potency entry was “inactive”.
Take `Brc1ccc(Oc2ccc(Br)cc2)cc1`: the Potency entry is “inactive”.
Still for that read-out and setting: as for `Cc1ccccc1C=O`, the entry is “inactive”; as for `CC(=O)OC/C=C(\C)CCC=C(C)C`, “inactive”.
Still for that read-out and setting: with `Cc1nnc(NS(=O)(=O)c2ccc(N)cc2)s1` the entry was “inactive”.
On the same count and under the same terms, as for `Cc1cccc(C)c1[N+](=O)[O-]`, the entry is “inactive”; as for `CS(=O)(=O)c1ccc(Cl)cc1`, “inactive”.
`O=C1CCCCCCCCCCC1`: the Potency entry is “inactive”.
Still for that read-out and setting: as for `CCCCCCCCC(=O)O`, the entry is “inactive”; as for `CC(=O)OC[C@H]1O[C@@](COC(C)=O)(O[C@H]2O[C@H](COC(C)=O)[C@@H](OC(C)=O)[C@H](OC(C)=O)[C@H]2OC(C)=O)[C@@H](OC(C)=O)[C@@H]1OC(C)=O`, “inactive”; as for `CC(C)(CO)CO`, “inactive”.
The same measure, in the same setting: with `CO[Si](CCCNCCN)(OC)OC` the entry was “inactive”.
In the case of `CCCCCCCCCCCC(=O)N(C)CC(=O)O`, the ratio activity, negative = inhibition is -7.38% [at 6.26 µM] (inactive).
On to `O=C(O)C1=NN(c2ccc(S(=O)(=O)O)cc2)C(=O)C1`, for which the Potency entry is “inactive”.
The same measure, in the same setting: with `CCc1cccc(CC)c1N` the entry was “inactive”; with `CC(=O)OCCC(C)C`, “inactive”; with `COC(=O)OC`, “inactive”.
On the same count and under the same terms, as for `CC(=O)OC(C)(C)C1CC=C(C)CC1` (stereo not given), the entry is “inactive”.
With `CC(=O)C(C)C`, the Potency entry was “inactive”.
